Hits are enriched below; roughly 21% of the tested compounds scored in any of these assays.
Pf growth 48h: Primary qHTS for delayed death inhibitors of the malarial parasite plastid, 48 hour incubation. 310,000 compounds, 5.9% hits. Potency, µM (doses to about 28.7 µM), for the others: at the highest dose activity change, negative = inhibition, actives largely listed as inhibitors. AID 504832, 2011. P. falciparum luciferase growth in erythrocytes, 48 h; also: potency is read from the fitted curve at half-maximal effect; % is scaled to controls: 0 for no effect and ±100 for the full control effect
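Firefly luciferase activity from engineered P. falciparum reports growth; inhibitors lower the luminescent signal. Cultures contained 2% hematocrit erythrocytes at 0.1% final parasitemia.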
NS1 function inh: qHTS Assay for Inhibitors of Influenza NS1 Protein Function; Potency, µM (titrated, usually from 46.1 µM), for inactives: at the top dose activity, positive = more growth; 270,000 compounds, 0.4% hits; AID 2326, 2010; calls by dose curve; also: potency is read from the fitted curve at half-maximal effect; actives are rising curves; nearly all actives have a fitted effect of over 50% in size
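Read-out: OD600 growth recovery of NS1-expressing budding yeast. Cells grown overnight at 30C in -URA glucose medium, washed, resuspended and diluted 1:100 in 2% galactose assay medium, pH 6.0. Same strain lacking NS1 served as positive control.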
Pf growth 96h: Primary qHTS for delayed death inhibitors of the malarial parasite plastid, 96 hour incubation | 320,000 compounds, 6.9% hits | Potency, µM (top dose mostly 28.7 µM), for the others: at the highest dose activity change, negative = inhibition, usual class: inhibitors | AID 504834, 2011 | P. falciparum luciferase reporter growth, 96 h; also: potency is read from the fitted curve at half-maximal effect; % is scaled to controls: 0 for no effect and ±100 for the full control effect
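Infected RBCs, 2% Hct / 0.05% parasitemia final; luciferase-reporter P. falciparum; cpd 96 h, 37 C, 5% CO2; luciferase detection reagent; luminescence.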
CHX counter: Cycloheximide Counterscreen for Small Molecule Inhibitors of Shiga Toxin; cell reporter, cycloheximide protein synthesis inhibition counterscreen; 300,000 compounds, 12% hits; max response, %; AID 2314, 2010; in the data active = max response mostly above about 13%, no sharp cut-off; inactive = mostly below about 14%; also: read at 38.3 µM for the half of the compounds with a filed dose; 0% is about no effect
Sm TGR inh: qHTS Assay for the Inhibitors of Schistosoma Mansoni Peroxiredoxins | AID 485364, 2010 | 360,000 compounds, 3% hits | purified TGR, DTNB reduction, TNB absorbance 405 nm | Potency, µM (series often up to 114 µM), for inactives: at the highest dose activity change, negative = inhibition, usual class: inhibitors; also: potency is read from the fitted curve at half-maximal effect; % is scaled to controls: 0 for no effect and ±100 for the full control effect; nearly all actives have a fitted effect of over 60% in size
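First, TGR (20 nM dispensed) and NADPH were mixed with compound. Second, a 15 min room-temperature incubation followed. Third, further NADPH and then DTNB were added to start the reaction. Finally, TNB absorbance was monitored kinetically.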
Shiga toxin inh: A qHTS for Small Molecule Inhibitors of Shiga Toxin; Vero cells, Shiga toxin protein synthesis inhibition reporter; inhibition, % at 38.7 µM; 290,000 compounds, 9.2% hits; AID 2315, 2010; in the data active = inhibition mostly above about 28%, no sharp cut-off; inactive = mostly below about 43%; also: 0% is about no effect
* hit, by the source's call; u = inconclusive; x = no result given; + = active, no number; ! = a repeat was not active. Unless noted, calls follow the shape of the dose curve; as a rule, active = well fitted curve in the direction sought with a large enough effect; inconclusive = small, poorly fitted or top-dose-only effect, or another doubt; inactive = no such curve, though single readings can be large; an effect the other way counts as inactive or inconclusive.

SMILES | Pf growth 48h | NS1 function inh | Pf growth 96h | CHX counter | Sm TGR inh | Shiga toxin inh
CCOc1ccccc1-c1nnc2n1N=C(c1cc(OC)cc(OC)c1)CS2 | x | x | x | 12 | x | -6
CC(/C=N/NC(=O)c1cc(-c2ccc(Cl)cc2)nc2ccccc12)=C\c1ccco1 | x | 4% | u | -3 | -22% | -11
O=[N+]([O-])c1ccc(-c2ccc(/C=N/O)o2)cc1 | 84% | -41% | 78% | 33* | -15% | 109*
O=C(c1ccc(-c2nnc(Nc3ccccc3)c3ccccc23)cc1)N1C[C@H]2C[C@H](C1)c1cccc(=O)n1C2 | 13µM* | -21% | 3.7µM* | -2 | -17% | -8
CCOc1ccc(NC(=O)c2c(NCc3sccc3C)sc3c2CCCCC3)cc1 | x | x | x | x | 7.9µM* | x
Nc1[nH]ncc1-c1ccc(Cl)cc1 | -2% | x | u | -1 | 1% | -7
COc1cc(-c2nn3c(Cc4ccccc4)nnc3s2)cc(OC)c1OC | 10µM* | -38% | 43% | -1 | -9% | -6
Cc1nn(-c2ccccc2)c(N)c1C(O)(C(F)(F)F)C(F)(F)F | 10% | 6% | 54% | 1 | 3% | 13
CCOc1ccc(N/N=C(/C#N)C(N)=O)cc1 | 74% | -167% | 42% | 31* | 0% | 46*
CCN1CCN(c2nc3ccccc3n3cnnc23)CC1 | 22% | 7% | 22% | -2 | 1% | -5
CC(C)NC(=O)CSc1nc2ccccc2n1CC(=O)N1CCc2ccccc21 | u | -21% | 13µM* | -1 | 0% | -7
COc1ccc(S(=O)(=O)N2CCCCC2)cc1NC(=O)c1ccccc1 | -1% | x | -9% | x | -2% | x
CCc1ccccc1NC(=O)C1(S(=O)(=O)c2ccc(Cl)cc2)CC1 | x | x | x | x | -8% | x
C[C@@H]1O[C@@H](O[C@H]2CC[C@@H](O[C@H]3[C@H](O)C[C@H](c4ccc5c(c4O)C(=O)C4=C(C5=O)[C@@]5(O)C(=O)C[C@](C)(O[C@H]6CC[C@H](O[C@H]7C=CC(=O)[C@H](C)O7)[C@H](C)O6)C[C@@]5(O)C=C4)O[C@@H]3C)O[C@H]2C)C=CC1=O | x | x | x | -18 | x | -21
COCCN1C(=O)c2oc3ccccc3c(=O)c2C1c1ccc(C(=O)OC)cc1 (stereo not drawn) | 12% | u | u | -3 | 0% | 2
Cc1ccc(/C(=C\CN2CCCC2)c2ccccn2)cc1 | -19% | u | 13µM*! | -2 | -20% | -6
CC(C)c1ccc2[nH]c(O)c(N=NC(=O)c3cccc(S(=O)(=O)N4CCCCC4)c3)c2c1 | u | 18% | 9.3µM* | -4 | -6% | -1
CC(C)C(=O)NC(c1ccc(Cl)cc1Cl)c1ccc2cccnc2c1O (stereo not drawn) | u | -128% | u | 15 | u | x
CC(C)C(=O)Nc1nnc(SCc2cccc(F)c2)s1 | -6% | x | -3% | 14* | 2% | 49*
CC(C)CN(C(=O)CC1CCCC1)c1c(N)n(Cc2ccccc2)c(=O)[nH]c1=O | u | x | -1% | x | 1% | x
COc1cc(C(=O)Nc2ccn(C)n2)ccc1OC(F)F | 71% | x | 88% | x | -2% | x
CC(C)CN1C(=O)NC(NC(=O)c2ccco2)(C(F)(F)F)C1=O (stereo not drawn) | -26% | 8% | u | -4 | -18% | 30
O=C(NCCCN1CCOCC1)c1cc(-c2ccc(Cl)s2)nc2ccccc12 | 17µM* | x | u | x | 2% | x
CC(=O)c1ccc(-c2ccc(C(=O)N(C)c3c(N)n(Cc4ccccc4)c(=O)[nH]c3=O)o2)cc1 | -1% | x | -10% | x | -2% | x
Cc1ccc(N2C(=O)N3[C@H](c4ccc(F)cc4)[C@@H]4C(=O)N(C5CCCCC5)C(=O)[C@@H]4[C@]3(Cc3ccccc3)C2=O)cc1 | 0% | 12% | 12µM* | -2 | -13% | 0
SMILES | Pf growth 48h | NS1 function inh | Pf growth 96h | CHX counter | Sm TGR inh | Shiga toxin inh
COc1cccc(OC)c1C(=O)Nc1ccccc1N1CCCCC1 | u | -57% | 39% | -1 | 14% | -20
CCOc1ccc(OCC(=O)Nc2nnc3n2CCS3)cc1 | x | x | x | x | 7% | x
COc1ccc(S(=O)(=O)NCc2ccco2)cc1N(C)S(=O)(=O)c1ccccc1 | -5% | 2% | u | 33* | -16% | 51*
COCCNC(=O)CCn1c(=O)c2cc(OC)c(OC)cc2n(CC(=O)Nc2ccccc2C)c1=O | x | x | x | x | -2% | x
CCN1CCOC(=O)C1CC(=O)Nc1ccc(Br)cc1 (stereo not drawn) | x | x | x | x | 7.9µM* | x
COc1ccc2[nH]c3c(c2c1)CCN1C(=O)N([C@@H](C)C(=O)NC2CCN(Cc4ccccc4)CC2)C(=O)[C@]31C | u | 0% | u | -4 | -29% | 7
